“And” between values parts separate entries of the source, which are not always exact repeats. Equal values may be shown once. Records with an inconclusive call do not appear. A call without a number means that no potency is given here. Values without a mark were called inactive. The source made the active and inactive calls. Unless noted, the call rests on the fitted dose curve; in most records, active means well fitted curve in the direction sought with a large enough effect; inconclusive means small, poorly fitted or top-dose-only effect, or another doubt; inactive means no such curve, though single readings can be large; an effect the other way counts as inactive or inconclusive.
Legend:
[1] = Primary qHTS for small molecule stabilizers of the endoplasmic reticulum resident proteome: Secreted ER Calcium Modulated Protein (SERCaMP) assay (AID 1508630)
Procedure, shortened: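 The SH-SY5Y reporter protocol was run at 3 concentrations up to 38.3 uM (primary) or 11 concentrations (follow-up): 16 h compound, 100 nM thapsigargin for 4 h, then extracellular luciferase luminescence.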

[2] = A High-Content qHTS Against Drug Library for the Identification of Small Molecules that Inhibit DYT1 Early Onset Primary Dystonia-Associated Cell Pathology (AID 1645839; calls by dose curve)
Procedure, shortened: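 Cells were seeded and left for 24 h, then dosed with compound alongside tetracycline induction of mutant EGFP-TorsinA. They were incubated for 48 h, fixed in 4% paraformaldehyde, permeabilized and imaged for mislocalization (%pathology) and cell count.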

[3] = molecular target: Cytochrome P450 2D6 (Homo sapiens) (UniProt P10635); experiment: Cytochrome P450 family 2 subfamily D member 6 (CYP2D6) small molecule antagonists: luciferase biochemical (cell-free) qHTS assay (AID 1645840; active means well fitted curve in the direction sought with a large enough effect in the repeat runs; an effect the other way counts as inactive or inconclusive; further: nearly all actives have a fitted effect of over 55% in size; further: potency means the concentration at half of the fitted maximal effect)
Procedure, shortened: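 P450-Glo CYP2D6 system: proluciferin substrate converted by enzyme to luciferin, read by luminescence proportional to activity. Enzyme-substrate mix with compound 10 min at room temperature, then NADPH regeneration 1 h before detection reagent.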

[4] = molecular target: Cytochrome P450 3A4 (Homo sapiens) (UniProt P08684); experiment: Cytochrome P450 family 3 subfamily A member 4 (CYP3A4) small molecule antagonists: luciferase qHTS assay (AID 1645841; active means well fitted curve in the direction sought with a large enough effect in the repeat runs; an effect the other way counts as inactive or inconclusive; further: nearly all actives have a fitted effect of over 45% in size)
Procedure, shortened: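 P450-Glo CYP3A4 enzyme with proluciferin substrate preincubated 10 min with compound at room temperature, then NADPH regeneration 1 h. Luciferin detection reagent added for 20 min; luminescence recorded. Ketoconazole positive control.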

[5] = molecular target: Cytochrome P450 2C9 (Homo sapiens) (UniProt P11712); experiment: Cytochrome P450 family 2 subfamily C member 9 (CYP2C9) small molecule antagonists: luciferase biochemical (cell-free) qHTS assay (AID 1645842; active means well fitted curve in the direction sought with a large enough effect in the repeat runs; an effect the other way counts as inactive or inconclusive; further: nearly all actives have a fitted effect of over 55% in size; further: potency means the concentration at half of the fitted maximal effect)
Procedure, shortened: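 P450-Glo CYP2C9 system: proluciferin substrate with enzyme in mix containing 0.4% BSA, 10 min at room temperature, then NADPH regeneration solution added and incubated 1 h at 37C. Detection reagent stopped reaction; luminescence read after 20 min as RLU.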

[6] = Primary qHTS for inhibitors of nuclear receptor binding SET domain protein 2 (NSD2) in an isogenic RCH-ACV NSD2 p.E1099K mutant (9B) (AID 1645876); further: nearly all actives have a fitted effect of over 70% in size; further: potency means the concentration at half of the fitted maximal effect
[7] = Primary qHTS for inhibitors of nuclear receptor binding SET domain protein 2 (NSD2) in an RCH-ACV wild type WT cells (2C) (AID 1645877); further: nearly all actives have a fitted effect of over 70% in size; further: potency means the concentration at half of the fitted maximal effect
[8] = molecular target: N-terminal Xaa-Pro-Lys N-methyltransferase 1 (Homo sapiens) (UniProt Q9BV86); experiment: Confirmatory qHTS for Inhibitors of N-terminal methyltransferase 1 (NTMT1): MTaseGlo Assay (AID 1645874);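 further: luminescence from SAH made as NTMT1 methylates SPKRIA peptide using SAM; nearly all actives have a fitted effect of over 65% in size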
Procedure, shortened: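 Enzyme mix (125 nM NTMT1, 100 uM SAM) + compound, 15 min RT; + 1 uM SPKRIA, 30 min RT, dark; MTase-Glo reagent 30 min, detection solution 30 min; luminescence. % inhibition vs no-enzyme/DMSO controls, 4-parameter Hill fit.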

[9] = Confirmatory qHTS for small molecule stabilizers of the endoplasmic reticulum resident proteome: Secreted ER Calcium Modulated Protein (SERCaMP) assay (AID 1508628); further: nearly all actives have a fitted effect of over 40% in size; further: potency means the concentration at half of the fitted maximal effect
Procedure, shortened: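 GLuc-SERCaMP-expressing SH-SY5Y cells, pretreated 16 h with compound, are challenged with thapsigargin to empty ER calcium stores; after 4 h, coelenterazine is added directly to the medium and luminescence is imaged.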

[10] = Cell Viability qHTS for small molecule stabilizers of the endoplasmic reticulum resident proteome (AID 1508629); details: cell viability counter-screen, 100 nM thapsigargin for final 4 h;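 further: human SH-SY5Y neuroblastoma cells carrying the GLuc-SERCaMP reporter; compound exposure about 46 h in total before the viability read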
[11] = NCATS anti-infectives library activity on HEK293 viability as a counter-qHTS vs the C. elegans viability qHTS (AID 1745854);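 further: HEK293 cells exposed to compounds for 24 hr before the viability read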
Procedure, shortened: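 Compound titrations (final up to 41.7 uM) were incubated with HEK293 cells for 24 hr at 37C under 5% CO2. Viable cells were quantified with CellTiter-Glo after 10 min at ambient temperature.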

[12] = molecular target: Rap guanine nucleotide exchange factor 3 (Homo sapiens) (UniProt O95398); experiment: Confirmatory qHTS for antagonist of cAMP-regulated guanine nucleotide exchange factor 3 (EPAC1) (AID 1645880); further: nearly all actives have a fitted effect of over 55% in size
Procedure, shortened: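 Released BODIPY-GDP fluoresces less than Rap1-bound BODIPY-GDP; the signal is followed at 480/540 nm at 5-min intervals over 30 min, after 5 min at room temperature. Reactions contain 100 nM EPAC1, 250 nM RAP1B-BODIPY-GDP and 50 uM GDP; results are normalized to ATA and DMSO.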

[13] = molecular target: Rap guanine nucleotide exchange factor 3 (Homo sapiens) (UniProt O95398); experiment: Confirmatory qHTS for agonist of cAMP-regulated guanine nucleotide exchange factor 3 (EPAC1) (AID 1645881);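 further: EPAC1 catalysed release of BODIPY-GDP from Rap1B seen as fluorescence loss; nearly all actives have a fitted effect of over 75% in size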
[14] = molecular target: Rap guanine nucleotide exchange factor 4 (Homo sapiens) (UniProt Q8WZA2); experiment: Confirmatory qHTS for agonist of cAMP-regulated guanine nucleotide exchange factor 4 (EPAC2) (AID 1645884);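 further: nucleotide exchange releases bodipy-GDP from Rap1 and this lowers its fluorescence; nearly all actives have a fitted effect of over 65% in size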
[15] = molecular target: Rap guanine nucleotide exchange factor 4 (Homo sapiens) (UniProt Q8WZA2); experiment: Confirmatory qHTS for antagonist of cAMP-regulated guanine nucleotide exchange factor 4 (EPAC2) (AID 1645885); further: potency means the concentration at half of the fitted maximal effect; nearly all actives have a fitted effect of over 25% in size
[16] = NCATS anti-infectives library activity on the primary C. elegans qHTS viability assay (AID 1745855; calls by dose curve); details: C. elegans worm area imaging, day 7; at 41.8 µM (top of the series)
Procedure, shortened: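 Titration-based screen in worms: eggs hatched overnight in M9, L1 larvae fed TOP10 capsules in S medium with compound, incubated 21 °C for 7 days; fluorescent objects gated by size and intensity at days 0, 3 and 7.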

Chain of Rap guanine nucleotide exchange factor 3 (Homo sapiens) (O95398 whole entry, looked up): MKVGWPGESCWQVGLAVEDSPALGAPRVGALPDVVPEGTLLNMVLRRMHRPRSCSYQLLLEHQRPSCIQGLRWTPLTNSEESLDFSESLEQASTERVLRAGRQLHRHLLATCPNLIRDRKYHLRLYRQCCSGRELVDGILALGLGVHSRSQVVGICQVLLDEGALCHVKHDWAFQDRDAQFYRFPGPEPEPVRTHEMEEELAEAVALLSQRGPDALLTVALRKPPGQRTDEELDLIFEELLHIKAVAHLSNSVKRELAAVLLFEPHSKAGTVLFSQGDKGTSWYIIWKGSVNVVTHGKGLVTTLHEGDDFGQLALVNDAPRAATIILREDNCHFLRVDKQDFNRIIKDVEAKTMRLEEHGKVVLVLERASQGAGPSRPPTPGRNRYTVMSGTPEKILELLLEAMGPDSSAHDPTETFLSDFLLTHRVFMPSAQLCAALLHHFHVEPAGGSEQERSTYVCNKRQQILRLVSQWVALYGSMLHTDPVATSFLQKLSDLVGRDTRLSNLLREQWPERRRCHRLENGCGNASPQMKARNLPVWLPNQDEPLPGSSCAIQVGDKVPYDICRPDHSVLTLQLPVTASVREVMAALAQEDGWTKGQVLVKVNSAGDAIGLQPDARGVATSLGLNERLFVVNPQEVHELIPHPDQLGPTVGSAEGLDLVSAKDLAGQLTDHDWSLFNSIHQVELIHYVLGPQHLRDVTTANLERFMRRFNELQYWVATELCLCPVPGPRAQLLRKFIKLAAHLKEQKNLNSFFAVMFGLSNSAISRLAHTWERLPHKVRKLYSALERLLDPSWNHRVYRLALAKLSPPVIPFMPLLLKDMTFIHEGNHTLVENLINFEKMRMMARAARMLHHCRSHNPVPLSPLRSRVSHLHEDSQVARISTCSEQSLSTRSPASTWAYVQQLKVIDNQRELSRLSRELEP
Chain of Cytochrome P450 2D6 (Homo sapiens) (P10635 whole entry, looked up): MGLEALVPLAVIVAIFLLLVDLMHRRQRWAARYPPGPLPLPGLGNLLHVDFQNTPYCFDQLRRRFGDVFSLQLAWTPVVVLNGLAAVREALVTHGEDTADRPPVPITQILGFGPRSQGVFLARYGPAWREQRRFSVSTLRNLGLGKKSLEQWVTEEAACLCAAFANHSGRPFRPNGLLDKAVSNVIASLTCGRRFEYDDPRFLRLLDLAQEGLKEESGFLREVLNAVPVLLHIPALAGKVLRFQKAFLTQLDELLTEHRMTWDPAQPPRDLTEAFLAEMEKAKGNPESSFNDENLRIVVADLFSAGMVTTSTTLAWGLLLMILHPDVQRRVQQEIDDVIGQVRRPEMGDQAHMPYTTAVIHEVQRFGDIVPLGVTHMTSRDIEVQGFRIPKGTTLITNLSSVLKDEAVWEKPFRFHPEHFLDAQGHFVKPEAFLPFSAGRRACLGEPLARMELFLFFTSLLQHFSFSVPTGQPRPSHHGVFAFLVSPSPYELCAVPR
Chain of Cytochrome P450 2C9 (Homo sapiens) (P11712 whole entry, looked up): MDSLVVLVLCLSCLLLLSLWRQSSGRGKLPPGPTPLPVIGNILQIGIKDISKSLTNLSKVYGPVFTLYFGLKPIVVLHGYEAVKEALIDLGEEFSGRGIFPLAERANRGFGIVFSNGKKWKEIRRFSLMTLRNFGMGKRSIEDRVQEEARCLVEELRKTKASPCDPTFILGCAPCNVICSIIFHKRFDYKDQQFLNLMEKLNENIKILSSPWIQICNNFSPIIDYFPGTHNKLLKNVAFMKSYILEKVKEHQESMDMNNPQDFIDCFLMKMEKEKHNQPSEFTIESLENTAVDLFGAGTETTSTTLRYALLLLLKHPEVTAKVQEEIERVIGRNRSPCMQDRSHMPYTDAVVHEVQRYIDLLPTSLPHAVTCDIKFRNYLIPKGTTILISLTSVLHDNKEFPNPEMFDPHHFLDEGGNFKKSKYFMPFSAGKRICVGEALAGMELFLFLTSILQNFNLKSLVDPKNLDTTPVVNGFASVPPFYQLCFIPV
Chain of Rap guanine nucleotide exchange factor 4 (Homo sapiens) (Q8WZA2 whole entry, looked up): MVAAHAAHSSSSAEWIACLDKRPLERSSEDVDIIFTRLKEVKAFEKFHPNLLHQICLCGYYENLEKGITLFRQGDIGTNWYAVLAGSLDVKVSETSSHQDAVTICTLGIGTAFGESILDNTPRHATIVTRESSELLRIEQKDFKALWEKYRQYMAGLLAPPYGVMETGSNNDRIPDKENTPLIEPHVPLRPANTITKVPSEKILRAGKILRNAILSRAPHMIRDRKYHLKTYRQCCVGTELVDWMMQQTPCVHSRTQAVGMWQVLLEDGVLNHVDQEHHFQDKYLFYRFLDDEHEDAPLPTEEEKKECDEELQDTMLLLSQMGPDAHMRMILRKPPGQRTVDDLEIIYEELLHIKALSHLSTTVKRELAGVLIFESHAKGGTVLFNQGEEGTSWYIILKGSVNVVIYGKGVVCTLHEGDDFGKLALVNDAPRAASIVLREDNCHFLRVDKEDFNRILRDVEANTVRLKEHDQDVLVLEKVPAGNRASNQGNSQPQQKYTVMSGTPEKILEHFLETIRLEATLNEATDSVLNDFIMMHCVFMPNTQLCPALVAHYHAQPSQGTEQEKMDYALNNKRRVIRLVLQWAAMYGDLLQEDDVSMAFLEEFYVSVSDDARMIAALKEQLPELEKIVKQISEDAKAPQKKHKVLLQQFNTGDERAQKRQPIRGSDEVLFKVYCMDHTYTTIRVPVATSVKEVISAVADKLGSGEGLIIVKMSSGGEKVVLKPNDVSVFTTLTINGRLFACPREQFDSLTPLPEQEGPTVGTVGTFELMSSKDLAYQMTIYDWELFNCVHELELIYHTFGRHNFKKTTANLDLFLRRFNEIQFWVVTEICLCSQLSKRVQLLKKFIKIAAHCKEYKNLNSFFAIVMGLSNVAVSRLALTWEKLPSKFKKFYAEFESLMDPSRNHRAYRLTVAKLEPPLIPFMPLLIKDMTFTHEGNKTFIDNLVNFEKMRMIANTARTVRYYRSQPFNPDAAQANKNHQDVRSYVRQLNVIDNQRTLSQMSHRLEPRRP
Chain of N-terminal Xaa-Pro-Lys N-methyltransferase 1 (Homo sapiens) (Q9BV86 whole entry, looked up): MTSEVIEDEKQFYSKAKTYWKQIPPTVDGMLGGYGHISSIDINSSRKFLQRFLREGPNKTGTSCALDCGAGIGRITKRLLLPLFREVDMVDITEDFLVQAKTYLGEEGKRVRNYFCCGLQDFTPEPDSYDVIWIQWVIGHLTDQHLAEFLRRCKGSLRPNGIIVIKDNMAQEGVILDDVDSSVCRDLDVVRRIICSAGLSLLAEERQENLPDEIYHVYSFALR
Chain of Cytochrome P450 3A4 (Homo sapiens) (P08684 whole entry, looked up): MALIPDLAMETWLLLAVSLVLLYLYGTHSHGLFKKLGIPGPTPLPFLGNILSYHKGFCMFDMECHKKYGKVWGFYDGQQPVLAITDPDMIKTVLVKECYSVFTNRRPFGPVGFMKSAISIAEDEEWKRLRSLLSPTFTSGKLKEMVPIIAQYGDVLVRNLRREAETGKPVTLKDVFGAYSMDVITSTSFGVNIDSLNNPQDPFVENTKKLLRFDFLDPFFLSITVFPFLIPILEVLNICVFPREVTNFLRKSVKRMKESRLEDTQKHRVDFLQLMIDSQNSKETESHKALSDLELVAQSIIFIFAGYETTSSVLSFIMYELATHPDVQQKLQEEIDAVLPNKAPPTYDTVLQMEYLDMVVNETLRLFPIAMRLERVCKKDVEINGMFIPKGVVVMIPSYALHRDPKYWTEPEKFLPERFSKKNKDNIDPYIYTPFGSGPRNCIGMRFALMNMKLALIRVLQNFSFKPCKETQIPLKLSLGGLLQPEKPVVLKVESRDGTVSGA

Structure (SMILES): Cc1c(C(=O)NCCO)[n+](=O)c2ccccc2n1[O-]
- outcome [1]: inactive
- Potency [2]: inactive
- Potency [3]: inactive
- outcome [4]: inactive
- Potency [5]: inactive
- Potency [6]: inactive
- Potency [7]: inactive

Structure (SMILES): Cc1cc(C)nc(NS(=O)(=O)c2ccc(N)cc2)n1
- outcome [1]: inactive
- Potency [2]: inactive
- Potency [3]: inactive
- Potency [5]: inactive
- Potency [6]: inactive

Structure (SMILES): O=c1[nH]cnc2nc[nH]c12
- outcome [1]: inactive
- Potency [2]: inactive
- Potency [3]: inactive
- Potency [5]: inactive
- Potency [8]: inactive
- Potency [6]: inactive
- Potency [7]: inactive

Structure (SMILES): CCCC(O)C(CC)CO (stereo not given)
- Potency [9]: inactive
- max response [10]: 29.3%
- Potency [2]: inactive
- Potency [3]: inactive
- Potency [5]: inactive
- Potency [6]: inactive
- Potency [7]: inactive

Structure (SMILES): OC(CCN1CCCC1)(c1ccccc1)C1CCCCC1 (stereo not given)
- Potency [9]: 3.98 µM (active)
- Potency [2]: inactive

Structure (SMILES): Cc1cc(O)cc(C)c1Cl
- outcome [1]: inactive
- Potency [2]: inactive
- Potency [3]: inactive
- Potency [5]: inactive
- Potency [6]: inactive
- Potency [7]: inactive
- outcome [11]: inactive

Structure (SMILES): O=c1[nH]c(=O)c2ccccc2o1
- outcome [1]: inactive
- Potency [2]: inactive
- Potency [3]: inactive
- Potency [5]: inactive
- Potency [6]: inactive
- Potency [7]: inactive

Structure (SMILES): O=C1c2ccccc2C(=O)C1c1ccc(Br)cc1
- outcome [1]: inactive
- Potency [2]: inactive
- Potency [3]: inactive
- Potency [5]: 2.19 µM (active)
- Potency [6]: inactive
- Potency [7]: inactive

Structure (SMILES): COCC(=O)Nc1c(I)c(C(=O)NCC(O)CO)c(I)c(C(=O)N(C)CC(O)CO)c1I (stereo not given)
- outcome [1]: inactive
- Potency [2]: inactive
- Potency [3]: inactive
- Potency [5]: inactive
- Potency [6]: inactive
- Potency [7]: inactive

Structure (SMILES): CCc1cccc(CC)c1NC(=O)CN(CC(=O)O)CC(=O)O
- outcome [1]: inactive
- Potency [2]: inactive
- Potency [3]: inactive
- Potency [5]: inactive
- Potency [6]: inactive
- Potency [7]: inactive

Structure (SMILES): CC(C(=O)O)c1ccc2c(c1)Cc1cccnc1O2 (stereo not given)
- outcome [1]: inactive
- Potency [2]: inactive
- Potency [3]: inactive
- Potency [5]: inactive
- Potency [6]: inactive
- Potency [7]: inactive

Structure (SMILES): O=C1c2cccc(O)c2C(=O)c2c(O)cccc21
- outcome [1]: inactive
- Potency [2]: inactive
- Potency [3]: inactive
- Potency [5]: inactive
- Potency [6]: inactive
- Potency [7]: inactive
- outcome [11]: inactive

Structure (SMILES): CC1(C)[C@@H](OC(=O)CCC(=O)O)CC[C@]2(C)[C@H]3C(=O)C=C4[C@@H]5C[C@@](C)(C(=O)O)CC[C@]5(C)CC[C@@]4(C)[C@]3(C)CC[C@@H]12
- outcome [1]: inactive
- Potency [2]: inactive
- Potency [3]: inactive
- Potency [5]: inactive
- Potency [6]: inactive
- Potency [7]: inactive
- outcome [12]: inactive
- outcome [13]: inactive
- outcome [14]: inactive
- Potency [15]: 4.21 µM (active) and 4.13 µM (active)

Structure (SMILES): C[C@@H]1CCC[C@H](C)N1
- outcome [1]: inactive
- Potency [2]: inactive
- Potency [3]: inactive
- Potency [5]: inactive
- Potency [6]: inactive
- Potency [7]: inactive

Structure (SMILES): CCOC(=O)[C@H](CCc1ccccc1)N[C@@H](C)C(=O)N1Cc2cc(OC)c(OC)cc2C[C@H]1C(=O)O
- outcome [1]: inactive
- Potency [2]: inactive
- Potency [3]: inactive
- Potency [5]: 12.3 µM (active)
- Potency [6]: inactive
- Potency [7]: inactive
- outcome [11]: inactive
- outcome [16]: inactive

Structure (SMILES): COc1cc(O)cc(O)c1
- outcome [1]: inactive
- Potency [2]: inactive
- Potency [3]: inactive
- Potency [5]: inactive
- Potency [6]: inactive
- Potency [7]: inactive

Structure (SMILES): CC(=O)OCC(COC(C)=O)OC(C)=O
- outcome [1]: inactive
- Potency [2]: inactive
- Potency [3]: inactive
- Potency [5]: inactive
- Potency [6]: inactive
- Potency [7]: inactive

Structure (SMILES): O=c1[nH]c(=O)n([C@H]2C[C@H](O)[C@@H](CO)O2)cc1I
- outcome [1]: inactive
- Potency [2]: inactive
- Potency [3]: inactive
- Potency [5]: inactive
- Potency [6]: 3.35 µM (active) and 662 nM (active)
- Potency [7]: 2.99 µM (active) and 662 nM (active)
- outcome [11]: inactive

Structure (SMILES): COC(=O)c1ccc(O)cc1
- outcome [1]: inactive
- Potency [2]: inactive
- Potency [3]: inactive
- Potency [5]: inactive
- Potency [6]: inactive
- Potency [7]: inactive

Structure (SMILES): CC(=O)Nc1cccc(O)c1
- outcome [1]: inactive
- Potency [2]: inactive
- Potency [3]: inactive
- Potency [5]: inactive
- Potency [6]: inactive
- Potency [7]: inactive

Structure (SMILES): CC(=O)N[C@@H](Cc1ccc(O)cc1)C(=O)O
- outcome [1]: inactive
- Potency [2]: inactive
- Potency [3]: inactive
- Potency [5]: inactive
- Potency [6]: inactive
- Potency [7]: inactive

Structure (SMILES): O[C@@H]1CO[C@H]2[C@@H]1OC[C@@H]2O
- outcome [1]: inactive
- Potency [2]: inactive
- Potency [3]: inactive
- Potency [5]: inactive
- Potency [6]: inactive
- Potency [7]: inactive

Structure (SMILES): CN1C[C@@H]2C[C@H]1CN2c1cc2c(cc1F)c(=O)c(C(=O)O)cn2C1CC1
- outcome [1]: inactive
- Potency [2]: inactive
- Potency [3]: inactive
- Potency [5]: inactive
- Potency [6]: inactive
- Potency [7]: inactive

Structure (SMILES): COc1ccc(C(=O)NCc2ccc(OCCN(C)C)cc2)cc1OC
- outcome [1]: inactive
- Potency [2]: inactive
- Potency [3]: inactive
- Potency [5]: inactive
- Potency [6]: inactive
- Potency [7]: inactive

Structure (SMILES): CCOC(=O)[C@H](CCc1ccccc1)N[C@@H](C)C(=O)N1CCC[C@H]1C(=O)O
- outcome [1]: inactive
- Potency [2]: inactive
- Potency [3]: inactive
- Potency [5]: inactive
- Potency [6]: inactive
- Potency [7]: inactive

Structure (SMILES): CC[C@]12CCCN3CCc4c(n(c5ccccc45)[C@@](O)(C(=O)OC)C1)[C@@H]32
- outcome [1]: inactive
- Potency [2]: inactive
- Potency [3]: 11 µM (active)
- Potency [5]: inactive
- Potency [6]: inactive
- Potency [7]: inactive

Structure (SMILES): CC(=O)[C@@]1(O)CC[C@H]2[C@@H]3C[C@H](C)C4=CC(=O)C=C[C@]4(C)[C@@]3(F)[C@@H](O)C[C@@]21C
- outcome [1]: inactive
- Potency [2]: inactive
- Potency [3]: inactive
- Potency [5]: 4.36 µM (active)
- Potency [6]: inactive
- Potency [7]: 3 nM (active)

Structure (SMILES): Cn1c([N+](=O)[O-])cnc1COC(N)=O
- outcome [1]: inactive
- Potency [2]: inactive
- Potency [3]: inactive
- Potency [5]: inactive
- Potency [6]: inactive
- Potency [7]: inactive
